Entries with a potency or affinity are not part of this list. Results filed as inconclusive are left out. A number with no mark means an inactive call.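 Rule for the calls: active = signal loss with fitted half-maximal concentration at or below twice the top valid tested dose in every test run; inconclusive = runs disagree, flat 30 to 70% signal loss, or poor fit; inactive = all runs flat, opposite direction, or potency beyond limit.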
Test: HEK293T cytotoxicity, dose response, cytotoxicity control for miR-122 modulator project, cell-based, inhibitor set, cherry-pick, set 2 (AID 720697);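 note: 0% = median of neutral control wells and -100% = MG132 positive control wells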
Conditions: HEK293T viability, CellTiter-Glo luminescence, 48 h; series mostly up to 26 µM; activity change, negative = cytotoxicity: at the top concentration

Compared with `C[C@@H]1CN([C@@H](C)CO)C(=O)Cc2cc(NC(=O)C3CCCCC3)ccc2O[C@H]1CN(C)Cc1ccc(-c2ccccc2)cc1`, `C[C@@H]1CN([C@H](C)CO)C(=O)c2cccc(NC(=O)c3ccc(-c4nccs4)cc3)c2O[C@H]1CN(C)S(=O)(=O)c1ccc(F)cc1` is higher in “activity change, negative = cytotoxicity” value: -20.5% [at 23.5 µM] for the first, -1.02% [at 23.5 µM] for the second.

Compared with `CCC(=O)N(C)C[C@@H]1[C@@H](c2ccccc2)[C@H](CO)N1Cc1cccnc1`, `CCN(C[C@H]1[C@H](c2ccccc2)[C@H](CO)N1C(=O)COC)S(C)(=O)=O` is higher in “activity change, negative = cytotoxicity” value: 74.1% [at 23.5 µM] for the first, 222% [at 23.5 µM] for the second.

In the case of `CCCNC(=O)C[C@H]1CC[C@@H]2[C@@H](COc3ccc(NC(=O)c4ccc5c(c4)OCO5)cc3C(=O)N2C)O1`, the “activity change, negative = cytotoxicity” value was 139% [at 23.5 µM].

First: Cc1onc(-c2ccccc2)c1C(=O)NCc1ccccn1
Second: O=C(c1cccc(F)c1)N1C[C@@H]2[C@H](c3ccccc31)[C@H](CO)N2C(=O)Cc1ccccc1
The “activity change, negative = cytotoxicity” value of the first is higher: 94.7% for the first, -34.4% for the second.

Compared with `C[C@@H]1CN([C@H](C)CO)S(=O)(=O)c2ccc(C3=CCCC3)cc2O[C@@H]1CN(C)C(=O)C1CCOCC1`, `C[C@@H]1CN([C@H](C)CO)S(=O)(=O)c2ccc(C3=CCCC3)cc2O[C@@H]1CN(C)C(=O)c1cnccn1` is lower in “activity change, negative = cytotoxicity” value: 95.3% for the first, 83.8% for the second.

Going from `O=C(C1CC1)N(CCN(C(=O)C1CC1)c1ccccc1)c1ccccc1` to `COCC(=O)N1C[C@H]2[C@@H](c3ccccc31)[C@H](CO)N2C(=O)Nc1ccccc1Cl`, the “activity change, negative = cytotoxicity” value falls from 112% to 72.2%.

Compared with `CN1C(=O)c2cc(NC(=O)Nc3ccc(Cl)cc3)ccc2OC[C@@H]2O[C@@H](CC(=O)NCCN3CCCCC3)CC[C@H]21`, `Cc1nn(C)cc1NC(=O)C[C@@H]1CC[C@H]2[C@@H](COc3ccc(NC(=O)Nc4cccc(Cl)c4)cc3C(=O)N2C)O1` is higher in “activity change, negative = cytotoxicity” value: 54.3% for the first, 78.7% for the second.

Going from `Cc1nn(C)cc1NC(=O)C[C@H]1CC[C@H]2[C@H](COc3ccc(NC(=O)c4cccc(F)c4)cc3C(=O)N2C)O1` to `CN1C(=O)c2cc(NC(=O)c3cccc(F)c3)ccc2OC[C@@H]2O[C@H](CC(=O)O)CC[C@H]21`, the “activity change, negative = cytotoxicity” value falls from 132% to 24.4%.

First: CCCNC(=O)N1[C@H](CNC(C)=O)[C@H](c2ccc(C3=CCCC3)cc2)[C@@H]1CO
Second: COCC(=O)N(C[C@H]1[C@H](c2ccccc2)[C@@H](CO)N1C(=O)NC(C)C)C(C)C
The “activity change, negative = cytotoxicity” value of the first is higher: 139% for the first, 11.8% for the second.

Compared with `CCNC(=O)C[C@H]1CC[C@@H]2[C@H](COc3ccc(NC(=O)c4cccs4)cc3C(=O)N2C)O1`, `COC(=O)C[C@H]1CC[C@@H]2[C@@H](COc3ccc(NC(=O)c4cscn4)cc3C(=O)N2C)O1` is lower in “activity change, negative = cytotoxicity” value: 128% for the first, 17.7% for the second.

First: CC(C)NC(=O)N(C)C[C@H]1Oc2cc(C#C[C@H](C)O)ccc2S(=O)(=O)N([C@@H](C)CO)C[C@H]1C
Second: C/C=C/c1ccc2c(c1)O[C@H](CN(C)C(=O)Cc1cccnc1)[C@H](C)CN([C@H](C)CO)S2(=O)=O
The “activity change, negative = cytotoxicity” value of the first is lower: 70.4% for the first, 132% for the second.

First: COc1cccc(C(=O)Nc2ccc3c(c2)C(=O)N(C)[C@@H]2CC[C@@H](CC(=O)NCc4ccc(F)cc4)O[C@@H]2CO3)c1
Second: CN(C)CCCNC(=O)C[C@H]1CC[C@H]2[C@H](COc3ccc(NC(=O)c4cccc(F)c4)cc3C(=O)N2C)O1
The “activity change, negative = cytotoxicity” value of the first is higher: 71.3% for the first, 30.3% for the second.

Going from `Cc1ccnc(Nc2nc(-c3c(C)nc4sccn34)cs2)c1` to `c1ccc(-c2nnc3n2CCCC3)cc1`, the “activity change, negative = cytotoxicity” value rises from -69.2% to 47.8%.

Reference: PubChem BioAssay AID720697 (Broad Institute, 2013)
